From the supplement of paper PMC6555819 come the findings set out here.

The experiment deals with LXRb:RXRa (NR concentration 270 nM, RXRa partner concentration 90 nM). As to the kind of experiment: PBM binding z-score (relative to random genomic background probes); higher = stronger binding; sequences stand for … in GC…GCGATTGACAGCGTAGAATGAAGG
The gist of the method:
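Regression normalization was applied to scanned fluorescence from custom Agilent 4×180K protein-binding microarrays. Before scanning, arrays were incubated 1 h with ligand-free nuclear receptor dimers, and binding was detected with antibodies against each partner (one per run). Binding z-scores use the random background probes as reference.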
On to CCAGACAGGAGAGAAGGTAACTCAGCCTCGATTA, for which the PBM binding z-score amounted to 0.0989.
The value for CGTCAAAGTTCAAGGTAACGTACCAGAAAGCAGC was 3.47; that for TCTAGTTGGTCACGGAAGTCACACACGACGGGTA was 0.598.
For ATATGTAGGTTATCGGTTCATTCAGTTTGCGCAT the value was 1.71; for CCTAGCAGGCCAATGTGGGTCACTCAAGGCTTGA, 0.94; for TCATATAGGTAATACAGGTGAAAGTTGGCATCTA, 1.49.
For GCTAGCATGCCATTTGGGTCACTCAATGACGGGC the value was 0.0644.
CGTCAAAGTTCAAGGTAACGTTACAGAAAGCAGC: the PBM binding z-score was 3.64.
The value for CCTTACGGGTCAAGGTTATAGCACGGGTGGTACG was 2.98; that for CGAACTAGGGCATCCAGGACAGTGAATACATTGA was -0.431; that for TTATCAAGGTGAAGGTCGTTGATCCCTCTGTAGA was 1.75.
For CCAGACAGGTGAAATGTAACTCAGTCTGGTACGC the value was 0.217; for GATTCAGGGTCAAGGCCAGAGTACGCGTATTGAT, 4.43; for CGTCCAAGGTCAATGCTAGGTAAGTGAAAGCATT, 3.61.
For CTCGAAAGGTCGTGCTCAGGTGACTATACCAAAC the value was 3.69.
Consider GCTGCTAGGTCCGGTTGGTCAGCTAACGGGTACG, for which the PBM binding z-score is -1.05.
For TTACCAAGGTGAGCTGAGGTCGTTGACCCAACTC the value was 1.43; for TCTATTAGTTGACGGGCAACCGACGAGTCCGTTT, 0.407.
The value for TTACCAAGGTGAACGTCGTTGATCCCTCTGTAGA was 1.01.
As for GCTATTAGTCGAAAGGGCAACCGAATGATTCTCG, the PBM binding z-score was found to be 0.479.
The value for CCTAGCAGGCTAGGGTCACTCAAGCATTTCGCTT was 2.55.
For CGTCCAAGGTCAAAAGTCAGTGAAGAGATGACGG the value was 3.79; for ATCGAAAGATCGTGAGGTGAGTATACAGAAAGGC, -0.208; for CCTCGGAGGACCACAGGAGGTCAGAGCTGCCAGA, 1.3.
The value for TCGAGTAGGTTACCAATGGGGTATTCAGCTTTCT was 0.847; that for AGAACGAGGGCACGCTGAGATGATAGCAGAGTAG was 0.0557; that for ATCTCTAAGTAAAGTTCAGTGAAAGATCGATAGA was 1.23.
TCTTGTAGATCAAAAGAGGTTAAGAAAGTGCGCT displayed a PBM binding z-score of 1.66.
The value for ATATGTAGGTTAAGGGTCATTCAGGTTGGTTCGC was 4.41; that for CGAACTAGGTCACTGACAGGACAGTGAATAGTAA was 1.64; that for CCTACTGGGCCATCACGTCATTGATATCAACGTT was 0.0401.
Sequence ACCATTAGTTGAGACGAGGGCAACCGATAGGTTG yielded a PBM binding z-score of 0.214.
For TCGAGTAGGTTACCAATGGGGCATTCTGCTTTCT the value was 0.975; for CAAACTAGGTCAAGAGGTCAATGTCCGCTTCCCG, 4.72.
For TAGCCTAGGTCATTCATGGGCCAGTATAGAAAGC the value was 2.34.
For GCTTACGGGTCAAAGGTAATAGCATGAATAGAAT the value was 4.32; for TTACCAAGGTAAAGGTCGTTGATCCCTCTGTAGA, 2.91; for TCTTGTAGATCAACAGGGGGTTAAGAAAGATCGA, 3.75.
On to CAAACTAGGTCAAGGCCAAAGTCGGTTTGTGCCA, for which the PBM binding z-score worked out at 1.71.
The value for CCAGACAGTTGAGAAGGTAACTCAGCCTCGATTA was 0.125.
